Data from PubChem BioAssay (NCI).
Compounds without any hit were thinned out: in the full panel of roughly 79,000, 15% have a hit. Calls of active or inactive are those of the source. Cut-off read from the data, not from the text of the source: active = growth inhibition above about 70%; inactive = the rest.

What was measured:
[1] = NCI Yeast Anticancer Drug Screen. Data for the rad52 strain (AID 147);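 note: 0% = growth of vehicle-treated control cultures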; settings: S. cerevisiae rad52 mutant growth inhibition, active compounds read high
Outline: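 Here a repair-compromised yeast strain receives each compound; its growth is then quantified and normalised to vehicle-only controls.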

[2] = NCI Yeast Anticancer Drug Screen. Data for the wt1 strain (AID 149);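 note: 0% = growth of vehicle-treated wt1 cultures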; settings: S. cerevisiae wt1 strain (SPY 50644) growth inhibition, active compounds read high
Outline: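 Each compound is tested on wt1 yeast and the loss of growth versus vehicle gives the inhibition value.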

[3] = NCI Yeast Anticancer Drug Screen. Data for the rad50EPP+ strain (AID 151);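 note: 0% = growth of vehicle-treated control cultures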; settings: S. cerevisiae rad50 mutant strain, active compounds read high
Outline: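 Read-out is yeast growth inhibition relative to vehicle; cells used were the rad50EPP+ strain.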

[4] = NCI Yeast Anticancer Drug Screen. Data for the mgt1 strain (AID 153); settings: S. cerevisiae mgt1 mutant growth inhibition, active compounds read high
Outline: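 Measured: inhibition of mgt1 yeast growth by compound, normalized to vehicle-treated cultures.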

[5] = NCI Yeast Anticancer Drug Screen. Data for the rad50 strain (AID 155);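 note: 0% = growth of vehicle-only cultures of the same strain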; settings: S. cerevisiae rad50 strain growth inhibition, active compounds read high
Outline: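 Vehicle-treated cultures provide the reference for the growth inhibition reported for compound-exposed, repair-deficient yeast.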

[6] = NCI Yeast Anticancer Drug Screen. Data for the mec2-1 strain (AID 157); settings: S. cerevisiae mec2-1 strain, active compounds read high
Outline: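 Using mec2-1 yeast: add compound, measure growth, express inhibition versus vehicle-treated cultures.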

[7] = NCI Yeast Anticancer Drug Screen. Data for the rad14 strain (AID 159);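 note: 0% = growth of vehicle-treated control cultures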; settings: S. cerevisiae rad14 strain growth inhibition, active compounds read high
Outline: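 Inhibition of growth is reported for a repair-deficient yeast mutant following compound treatment, calculated relative to cultures that received vehicle.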

[8] = NCI Yeast Anticancer Drug Screen. Data for the sgs1 mgt1 strain (AID 161);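 note: 0% = growth of cultures given vehicle only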; settings: S. cerevisiae sgs1 mgt1 strain, active compounds read high
Outline: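 Growth of a repair-deficient yeast mutant was monitored after compound treatment and expressed as inhibition relative to vehicle-treated cultures.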

[9] = NCI Yeast Anticancer Drug Screen. Data for the CLN2oe strain (AID 163);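 note: 0% = growth of vehicle-only control cultures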; settings: S. cerevisiae CLN2oe strain, active compounds read high
Outline: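 Whole-cell yeast growth assay. A strain engineered for altered cell-cycle control received compound, and inhibition relative to vehicle-treated cultures was recorded.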

[10] = NCI Yeast Anticancer Drug Screen. Data for the cln2 rad14 strain (AID 165);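 note: 0% = growth equal to vehicle treated cultures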; settings: S. cerevisiae cln2 rad14 strain, active compounds read high
Outline: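 Yeast strain cln2 rad14, bearing defects in cell cycle control and DNA repair, serves as the test system; values reflect growth inhibition compared with vehicle.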

[11] = NCI Yeast Anticancer Drug Screen. Data for the bub3 strain (AID 167); settings: S. cerevisiae bub3 mutant strain, active compounds read high
Outline: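 Mutant yeast screening strain plus compound; vehicle-treated cultures serve as the 0% inhibition reference.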

[12] = NCI Yeast Anticancer Drug Screen. Data for the wt2 strain (AID 169); settings: S. cerevisiae wt2 strain growth inhibition, active compounds read high
Outline: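 Treated yeast vs. vehicle-treated yeast: growth inhibition determined.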

[13] = NCI Yeast Anticancer Drug Screen. Data for the mlh1 strain (AID 171);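 note: 0% = growth of vehicle-treated control cultures of the same strain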; settings: S. cerevisiae mlh1 strain growth inhibition, active compounds read high
Outline: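 A yeast strain with a defined genetic lesion serves as the test organism. Cultures receive compound or vehicle, and growth is measured.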

[14] = NCI Yeast Anticancer Drug Screen. Data for the sgs1 strain (AID 173);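 note: 0% = growth of vehicle-only control cultures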; settings: S. cerevisiae sgs1 mutant, active compounds read high
Outline: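 A genetically defined yeast mutant is incubated with the test compound, and its growth is compared to that of the same strain given vehicle.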

[15] = NCI Yeast Anticancer Drug Screen. Data for the mlh1 rad18 strain (AID 175); settings: S. cerevisiae mlh1 rad18 strain growth inhibition, active compounds read high
Outline: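 Steps: expose repair-defective yeast to compound; measure growth; express inhibition against vehicle-treated controls.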

[16] = NCI Yeast Anticancer Drug Screen. Data for the rad18 strain (AID 177); settings: S. cerevisiae rad18 mutant growth inhibition, active compounds read high
Outline: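 Measured value is growth inhibition of a yeast strain bearing a DNA repair alteration, referenced to vehicle-treated cells.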

[17] = at 5.0 µM (retest, dose inferred, filed as 0.5)
[18] = at 50.0 µM (retest, dose inferred, filed as 5.0)

Measured: growth inhibition

O=C1NC(=O)C2C3C=CC(C3)C12 (stereo unspecified)
active: [3]; at 33.0 µM 91% | [3]; at 100.0 µM 97% | [4]; at 11.0 µM 89% | [4]; at 33.0 µM 96% | [4]; at 100.0 µM 97% | [8]; [18] 93% | [8]; at 50.0 µM 94.3% | [12]; at 11.0 µM 94% | [12]; at 33.0 µM 97% | [12]; at 100.0 µM 98% | [13]; at 11.0 µM 79% | [13]; at 33.0 µM 95% | [13]; at 100.0 µM 97% | [14]; at 11.0 µM 97% | [14]; at 33.0 µM 98% | [14]; at 100.0 µM 98%
inactive: [1]; at 1.2 µM -7% | [1]; at 3.7 µM 0% | [1]; at 11.0 µM -2% | [1]; at 33.0 µM -7% | [1]; at 100.0 µM -7% | [2]; at 1.2 µM -5% | [2]; at 3.7 µM -5% | [2]; at 11.0 µM -7% | [2]; at 33.0 µM -7% | [2]; at 100.0 µM -5% | [3]; at 1.2 µM 2% | [3]; at 3.7 µM 21% | [3]; at 11.0 µM 67% | [4]; at 1.2 µM -1% | [4]; at 3.7 µM 23% | [5]; at 1.2 µM -6% | [5]; at 3.7 µM -4% | [5]; [17] -149% | [5]; at 11.0 µM 5% | [5]; at 33.0 µM 8% | [5]; [18] -66% | [5]; at 50.0 µM 3.3% | [5]; at 100.0 µM 0% | [6]; at 1.2 µM -1% | [6]; at 3.7 µM 0% | [6]; [17] -46% | [6]; at 11.0 µM 1% | [6]; at 33.0 µM 1% | [6]; [18] -42% | [6]; at 50.0 µM -2% | [6]; at 100.0 µM -2% | [7]; at 1.2 µM -1% | [7]; at 3.7 µM 3% | [7]; at 11.0 µM 0% | [7]; at 33.0 µM -2% | [7]; at 100.0 µM -1% | [8]; [17] 31% | [9]; at 1.2 µM -4% | [9]; at 3.7 µM -1% | [9]; at 11.0 µM 0% | [9]; at 33.0 µM -6% | [9]; at 100.0 µM -3% | [10]; [17] -55% | [10]; [18] -54% | [10]; at 50.0 µM -13.2% | [11]; at 1.2 µM -5% | [11]; at 3.7 µM -4% | [11]; [17] -64% | [11]; at 11.0 µM -7% | [11]; at 33.0 µM -8% | [11]; [18] -62% | [11]; at 50.0 µM -3.55% | [11]; at 100.0 µM -5% | [12]; at 1.2 µM -5% | [12]; at 3.7 µM 40% | [13]; at 1.2 µM 1% | [13]; at 3.7 µM 12% | [14]; at 1.2 µM -4% | [14]; at 3.7 µM 63% | [15]; [17] -124% | [15]; [18] -123% | [15]; at 50.0 µM 10.6% | [16]; at 1.2 µM -2% | [16]; at 3.7 µM 0% | [16]; at 11.0 µM 0% | [16]; at 33.0 µM 0% | [16]; at 100.0 µM 1%

CCC(C(=O)O)C1=C(c2ccccc2)CCc2ccccc21 (stereo unspecified)
inactive: [1]; at 1.2 µM 10% | [1]; at 3.7 µM 29% | [2]; at 1.2 µM 4% | [2]; at 3.7 µM 20% | [3]; at 1.2 µM 0% | [3]; at 3.7 µM 2% | [3]; at 11.0 µM 7% | [3]; at 33.0 µM 26% | [3]; at 100.0 µM 44% | [4]; at 1.2 µM 7% | [4]; at 3.7 µM 12% | [5]; at 1.2 µM 10% | [5]; at 3.7 µM 30% | [5]; [17] 23% | [6]; at 1.2 µM 9% | [6]; at 3.7 µM 28% | [6]; [17] 11% | [7]; at 1.2 µM 12% | [7]; at 3.7 µM 19% | [8]; [17] 6% | [9]; at 1.2 µM 14% | [9]; at 3.7 µM 23% | [10]; [17] 6% | [11]; at 1.2 µM 6% | [11]; at 3.7 µM 13% | [11]; [17] -2% | [12]; at 1.2 µM 6% | [12]; at 3.7 µM 14% | [13]; at 1.2 µM 9% | [13]; at 3.7 µM 20% | [14]; at 1.2 µM 7% | [14]; at 3.7 µM 24% | [15]; [17] 52% | [16]; at 1.2 µM 8% | [16]; at 3.7 µM 27%
active: [1]; at 11.0 µM 97% | [1]; at 33.0 µM 99% | [1]; at 100.0 µM 98% | [2]; at 11.0 µM 97% | [2]; at 33.0 µM 99% | [2]; at 100.0 µM 94% | [4]; at 11.0 µM 90% | [4]; at 33.0 µM 99% | [4]; at 100.0 µM 80% | [5]; at 11.0 µM 97% | [5]; at 33.0 µM 99% | [5]; [18] 98% | [5]; at 50.0 µM 99.5% | [5]; at 100.0 µM 91% | [6]; at 11.0 µM 95% | [6]; at 33.0 µM 99% | [6]; [18] 99% | [6]; at 50.0 µM 99.5% | [6]; at 100.0 µM 98% | [7]; at 11.0 µM 96% | [7]; at 33.0 µM 99% | [7]; at 100.0 µM 90% | [8]; [18] 99% | [8]; at 50.0 µM 99.5% | [9]; at 11.0 µM 96% | [9]; at 33.0 µM 99% | [9]; at 100.0 µM 92% | [10]; [18] 98% | [10]; at 50.0 µM 98.8% | [11]; at 11.0 µM 93% | [11]; at 33.0 µM 99% | [11]; [18] 97% | [11]; at 50.0 µM 99% | [11]; at 100.0 µM 94% | [12]; at 11.0 µM 96% | [12]; at 33.0 µM 98% | [12]; at 100.0 µM 99% | [13]; at 11.0 µM 96% | [13]; at 33.0 µM 99% | [13]; at 100.0 µM 93% | [14]; at 11.0 µM 97% | [14]; at 33.0 µM 99% | [14]; at 100.0 µM 99% | [15]; [18] 99% | [15]; at 50.0 µM 99.5% | [16]; at 11.0 µM 97% | [16]; at 33.0 µM 99% | [16]; at 100.0 µM 82%
